# High-throughput results (PubChem)
# The sample as a whole holds a higher share of hits than the screen did.
# NS1 function inh – inhibitors of influenza NS1 protein function; 0.4% of 270,000 active; Potency, µM (top dose mostly 46.1 µM), for the others: at the top dose activity, positive = more growth; note: potency is the fitted concentration of half-maximal effect; actives are rising curves; nearly all actives have a fitted effect of over 50% in size
#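 S. cerevisiae expressing influenza A NS1, grown in glucose, washed, then diluted 1:100 into pH 6.0 -URA galactose medium with 23 nl compound. Growth recovery read as OD600; NS1-free strain serves as control.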
# TbPYK inhibitor – T. brucei pyruvate kinase inhibition | 0.12% of 410,000 active | Potency, µM (top dose mostly 76.8 µM), for inactives: at the highest dose activity, negative = inhibition, most hits filed as inhibitors | TbPYK enzyme, Kinase-Glo Plus ATP luminescence, 45 min | Q57TT1; active = well fitted curve in the direction sought with a large enough effect; inconclusive = small, poorly fitted or top-dose-only effect, or another doubt; inactive = no such curve, though single readings can be large; an effect the other way counts as inactive or inconclusive; note: potency is the fitted concentration of half-maximal effect; % is set by controls: 0 for no effect and ±100 for the full control effect; nearly all actives have a fitted effect of over 50% in size
#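 Readout: single end-point luminescence (Kinase-Glo Plus, 10 min). Reaction conditions were TbPYK/substrate plus 130 uM ADP, 45 min at RT, pH 7.2 TEA buffer. No-enzyme wells served as controls, and data were normalized before concentration-response fitting.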
# LmPK inhibitor – blocks Leishmania mexicana pyruvate kinase activity; Q27686; purified LmPK, Kinase-Glo ATP luminescence, 1 h; Potency, µM (highest dose often 57.5 µM), for the others: at the top dose activity change, negative = inhibition, most hits filed as inhibitors; 0.37% of 290,000 active; AID 1721; active = well fitted curve in the direction sought with a large enough effect; inconclusive = small, poorly fitted or top-dose-only effect, or another doubt; inactive = no such curve, though single readings can be large; an effect the other way counts as inactive or inconclusive; note: potency is the fitted concentration of half-maximal effect; % is set by controls: 0 for no effect and ±100 for the full control effect
# Target sequence (Q27686 whole entry, looked up): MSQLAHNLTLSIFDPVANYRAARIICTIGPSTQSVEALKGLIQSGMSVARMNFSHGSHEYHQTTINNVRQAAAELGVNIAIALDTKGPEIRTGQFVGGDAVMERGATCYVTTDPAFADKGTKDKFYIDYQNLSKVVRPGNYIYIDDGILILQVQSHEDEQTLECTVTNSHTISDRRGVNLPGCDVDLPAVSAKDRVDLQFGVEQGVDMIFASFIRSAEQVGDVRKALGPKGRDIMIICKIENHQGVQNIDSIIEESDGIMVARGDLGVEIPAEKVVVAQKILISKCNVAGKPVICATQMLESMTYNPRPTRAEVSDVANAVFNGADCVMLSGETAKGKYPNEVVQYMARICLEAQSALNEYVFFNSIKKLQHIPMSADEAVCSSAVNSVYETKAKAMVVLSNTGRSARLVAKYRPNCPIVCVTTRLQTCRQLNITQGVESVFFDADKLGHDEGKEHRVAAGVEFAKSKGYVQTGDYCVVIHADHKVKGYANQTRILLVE
#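 In 50 mM imidazole pH 7.2 with 7 mM MgCl2, LmPK (0.1 nM) turned over PEP (0.5 mM) and ADP (0.1 mM) for 1 h at room temperature. Luciferase read-out of ATP.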
# Shiga toxin inh – blocks Shiga toxin action in Vero cells; inhibition, % at 38.7 µM; 9.2% of 290,000 active; Vero cells, Shiga toxin protein synthesis inhibition reporter; in the data active = inhibition mostly above about 28%, no sharp cut-off; inactive = mostly below about 43%; note: 0% is about no effect
# Cycloheximide cs – counter-screen for Shiga toxin inhibitors: cycloheximide protein synthesis inhibition. max response, %. cell reporter, cycloheximide protein synthesis inhibition counterscreen. 12% of 300,000 active; in the data active = max response mostly above about 13%, no sharp cut-off; inactive = mostly below about 14%; note: read at 38.3 µM for the half of the compounds with a filed dose; 0% is about no effect
# SARS PLpro yeast – SARS-CoV PLP inhibition in yeast | S. cerevisiae expressing SARS-CoV PLpro, growth rescue | Potency, µM (series often up to 32.9 µM), without a hit: at the highest dose activity, positive = growth rescue, most hits filed as activators | 0.19% of 330,000 active; note: potency is the fitted concentration of half-maximal effect; 0% is about no effect; nearly all actives have a fitted effect of over 55% in size
# * hit, by the source's call; ? = inconclusive; / = no result given; + = active, no number; [ ] = remark or other dose. Unless noted, calls come from the whole dose curve.
SMILES,NS1 function inh,TbPYK inhibitor,LmPK inhibitor,Shiga toxin inh,Cycloheximide cs,SARS PLpro yeast
O=C(CSc1nnc(-c2ccco2)n1Cc1ccccc1)NCc1ccccc1,-3.5%,1.5%,4.1%,-30.8,-1.3,-8.7%
O=C(O)CCNc1ccc2c(c1)OCCO2,?,-7.3%,-8.3%,73.0*,42.1*,23.7%
CC1=CC2(C)C(C3C(C)=CC2(C)C(=O)C3(C)O)C(C)(O)C1=O (configuration not stated),/,1.0%,/,/,/,/
CC(C)Cn1c(=O)c2ccccc2n2c(CCC(=O)Nc3ccc(F)c(F)c3)nnc12,/,0.1%,/,/,/,/
COc1cc(OC)cc(C(=O)Nc2ccc3c(c2)OCCO3)c1,-21.2%,?,?,/,25.7*,-13.1%
Clc1ccc(Nc2nc3cccnc3s2)cc1,-7.0%,0.6%,-1.4%,89.8*,30.2*,-1.0%
Cc1ccc(Nc2nc3ccccc3c(=O)s2)cc1,3.4%,-2.4%,8.5%,26.4,-3.4,0.2%
Oc1ccc(-c2nccc(-c3ccc(Br)cc3)n2)cc1,2.7%,0.2%,8.3%,40.3*,17.2*,-3.9%
O=C(CNC(=O)c1cccs1)N/N=C/c1c(F)cccc1Cl,-3.1%,-6.1%,0.9%,36.8*,16.3*,21.4%
Cc1csc(=O)n1CCC(=O)OCC(=O)NCc1ccc(F)cc1,/,0.8%,/,/,/,-1.1%
O=C(CSc1nnc(COc2ccccc2)n1Cc1ccco1)c1ccc(F)cc1,-10.4%,-15.1%,5.8%,26.3,36.5*,-3.6%
O=C(NCCCCc1ccccc1)c1cccc(NC(=O)c2ccccc2)c1,/,6.3%,/,/,/,/
O=C(COc1ccc(F)cc1)NCc1ccc2c(c1)CCN2C(=O)c1ccccc1,/,-4.1%,/,/,/,/
CCOC(=O)c1cccc(NC(=O)c2ccccc2C)c1,/,2.2%,3.0%,6.3,18.2,-0.7%
CC(C)CNS(=O)(=O)c1ccc(CCC(=O)Nc2ccc3c(c2)OCCO3)cc1,-5.4%,-15.2%,0.9%,9.2,5.5,0.5%
CC(C)NC(=O)c1ccc2c3n(nc2c1)-c1ccccc1CO3,-33.9%,?,12.6µM*,30.3,22.0*,-10.7%
C(=NN1CCCCCC1)c1ccccc1,/,-19.3%,/,/,/,/
Cc1cccc(C2=N[C@@H](Cc3ccccc3)CO2)c1,/,/,/,+,49.0*,/
COc1cccc(NC(=S)NCc2ccc3c(c2)cc(C)n3C)c1,/,2.8%,3.7%,1.4,-3.3,-0.9%
COc1ccc(CCNC(=O)c2ccc3ccccc3n2)cc1OC,-39.8%,16.1%,-0.9%,6.9,-0.9,-0.4%
Cc1ccc(CNc2cc(C(=O)O)ccc2C)s1,-48.1%,1.4%,2.8%,-5.2,-4.0,-0.1%
COc1ccc(/C=C/C(=O)Nc2cccc(S(=O)(=O)NC3=NCCCCC3)c2)cc1OC,/,-0.7%,/,/,/,2.0%
Cn1cc(CCC(=O)N2CCCC(CCC(=O)NCc3ccc(F)c(F)c3)C2)cn1 (configuration not stated),-2.9%,2.3%,-3.0%,43.2*,17.1*,1.0%
CCCCN(Cc1ccc(C(=O)N[C@H](C(=O)O)C(C)C)cc1)C(=O)C(c1ccccc1)c1ccccc1,/,-3.3%,/,/,/,/
N/C(=N\OC(=O)/C=C/c1ccccc1Cl)c1ccncc1,/,0.8%,-8.6%,137.4*,66.5*,-6.5%
SMILES,NS1 function inh,TbPYK inhibitor,LmPK inhibitor,Shiga toxin inh,Cycloheximide cs,SARS PLpro yeast
O=C(Nc1ccc(Cl)cn1)c1ccc2ccccc2n1,-7.0%,-4.3%,-0.3%,10.0,16.7,-0.1%
NNC(=O)c1cccc(COc2cccc(Br)c2)c1,25.2%,-6.7%,4.4%,73.7*,31.7*,-4.8%
Fc1ccc(NC(=S)NCCc2ccccc2)c(F)c1F,/,0.0%,0.9%,109.3*,35.5*,-21.2%
CCOc1ccc(-n2c(SCc3ccc(C(=O)OC)o3)nc3c([nH]c4ccccc43)c2=O)cc1,/,-1.6%,/,/,/,/
Cc1csc(Nc2ccccc2C(F)(F)F)n1,-149.5%,-1.6%,-3.0%,38.6,20.7*,-13.6%
N/C(=N\OC(=O)Cc1ccc(Cl)cc1)c1ccccn1,-59.4%,-9.8%,-13.1%,31.5,19.9*,9.6%
CCCCN(CC)C(=O)c1cc2c(=O)n3cccc(C)c3nc2n1C,/,-0.8%,/,/,/,/
N#C/C(=C\c1c[nH]c2ccccc12)C(=O)NC1CCCC1,4.9%,3.3%,9.5%,41.9*,22.4*,-3.8%
COc1ccccc1OCCCCOc1ccccc1F,-0.9%,-6.5%,1.0%,75.5,34.0*,1.9%
CN(C)C(=O)CSc1ccccc1C(=O)OCC(=O)NC1CC1,/,-4.9%,/,/,/,-0.8%
CC(C)(C)N=Cc1c(O)ccc2oc3c(c12)CCCC3,-57.2%,0.8%,2.5%,-5.8,-0.8,-0.6%
O=S(=O)(Nc1nc2c(s1)CCCC2)c1ccc(Br)cc1,-1.9%,2.3%,3.4%,-0.4,6.3,?
COc1cccc(NC(=O)CCN2C(=O)C3CC=CCC3C2=O)c1 (configuration not stated),-3.1%,3.5%,-4.6%,73.3*,49.2*,3.6%
CC(c1nccs1)N(C)C(=O)CCc1nnc(CCc2ccccc2)o1 (configuration not stated),0.8%,-2.8%,-2.2%,40.2,3.8,1.0%
CCn1c(NCc2ccc(N(C)C)cc2)nc2ccccc21,-5.6%,-1.2%,-0.5%,35.3*,29.7*,-0.5%
Cc1cc(C)nc(SCC(=O)Nc2nonc2N)n1,-2.1%,0.6%,3.5%,8.4,2.2,0.1%
CN(c1ccc(C(=O)NCCc2ccccc2)cc1)S(C)(=O)=O,4.2%,0.9%,?,68.3*,20.9*,-3.2%
C=CCOC(=O)/C(=C\c1ccccc1)NC(=O)c1ccc(C)cc1,5.1%,-1.3%,0.3%,99.9*,36.2*,-0.4%
COC(=O)/C=C/c1ccc(-n2ccnc2)cc1,/,10.8%,-4.1%,38.3*,39.7*,0.2%
O=C(NCCc1cnc[nH]1)c1ccc(-c2ccccc2)cc1,-0.8%,3.3%,1.4%,55.4*,29.9*,0.8%
Cc1ccc(C(=O)OCC(=O)NC2CCCCC2)s1,/,-0.4%,-2.9%,94.5*,34.3*,-1.7%
COc1ccccc1C(=O)N/C(=N/c1nc(C)cc(C)n1)Nc1ccccc1,-7.3%,0.9%,2.9%,15.5,12.5*,0.6%
O=C(CN(CCc1ccccc1)S(=O)(=O)c1ccccc1)NCc1ccc(Cl)cc1,/,5.5%,/,/,/,/
